Source: PubChem (several laboratories)
CYP2C19 activ = human CYP2C19 activators, primary screen, biochemical, luminescence. Cytochrome P450 2C19 (Homo sapiens), P33261. recombinant CYP2C19, luciferin-H EGE luminescence; hits give high values; 0 = fully inhibited enzyme, 1 = untreated enzyme. activation factor at 5 µM. 96,000 tested, under 10 active. AID 1025, 2008;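 active = activation factor of at least 2 at 5 µM in the primary screen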;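 also: 0 = wells with 2.5 mM tranylcypromine and 1 = vehicle-only wells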
CYP2C9 activ = human CYP2C9 activators, primary screen, biochemical, luminescence | Cytochrome P450 2C9 (Homo sapiens), P11712 | recombinant CYP2C9, luciferin-H conversion; hits give high values; factor 1 = untreated enzyme, 0 = blocked | activation factor at 5 µM | 96,000 compounds, 1.4% hits | AID 1024, 2008;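 active = activation factor of 2 or more for CYP2C9 at a 5 µM dose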;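 also: 0 = sulfaphenazole-blocked wells and 1 = vehicle-only wells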
CYP2C9 inhib = blockers of cytochrome P450 2C9 activity – biochemical, luminescence, ADME assay, primary screen | AID 777, 2007 | 96,000 compounds, 20% hits | CYP2C9 Supersomes, luciferin-H conversion | inhibition, % at 5 µM | P11712;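 active = blocking of liver enzyme CYP2C9 beyond about 50% at 5 µM, limit read from the data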
CYP2C19 inhib = blockers of cytochrome P450 2C19 activity – biochemical, luminescence, ADME assay, primary screen. 96,000 compounds, 21% hits. inhibition, % at 5 µM. CYP2C19 Supersomes, luciferin-H EGE luminescence, 30 min. AID 778, 2007;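 active = CYP2C19 inhibition above a set limit at 5 µM in the primary screen, cut at about 50% in these data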;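 also: plate controls were negative control wells for no effect and 2.5 mM tranylcypromine positive control for full effect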
Cav32 inh = Cav3.2 calcium influx blockers – cell-based, Fluo-4 calcium fluorescence, FDSS, MLSMR library, primary screen. Voltage-dependent T-type calcium channel subunit alpha-1H (Homo sapiens), O95180. Cav3.2-expressing cells; hits give low values. B-score at 10 µM. 100,000 compounds, 4% hits. AID 449739, 2010;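 active = single-dose well whose peak fluorescence ratio is a statistical outlier from its plate by either plate-standardised score or position-corrected B-score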
Active calls of the source: *; / = no result shown. Hits are enriched below; roughly 27% of the tested compounds scored in any of these assays.

SMILES	CYP2C19 activ	CYP2C9 activ	CYP2C9 inhib	CYP2C19 inhib	Cav32 inh
O=C(CCCNS(=O)(=O)c1cccs1)N1CCc2ccccc2C1	0.4	1.6	-62	55*	0.4
C(=C1/CCCC2=C1Nc1ncnn1C2c1ccccc1)/c1ccccc1 (stereo not drawn)	0.5	0.7	25	49	-0.02
CC(C)(C)NS(=O)(=O)c1ccc(CCC(=O)O)cc1	0.8	1.1	-6	23	-0.011
CC(C)Cc1nnc(NC(=O)c2ccncc2)s1	0.1	0	96*	92*	-0.022
COc1ccc(NC(=O)CN(c2ccc(C(C)C)cc2)S(=O)(=O)c2c(C)noc2C)cc1OC	0.5	1	2	52*	-0.81
Cc1ccc(/C([O-])=C(/C(=S)NCc2ccco2)[n+]2ccccc2)cc1	0.8	0.7	25	24	0.13
COCC(C)NCc1cccc(C)c1 (stereo not drawn)	0.9	1.1	-10	15	0.31
CCCn1c(SCC(=O)N2c3ccccc3CC2C)nnc1-c1ccco1 (stereo not drawn)	/	/	/	/	0.22
O=C(Nc1ccc(Cl)cc1)N(Cc1cccs1)Cc1cccs1	0.8	0.6	38	23	-0.035
COc1ccc(/C(O)=C2/C(=O)C(=O)N(CCCN(C)C)C2c2cccnc2)cc1 (stereo not drawn)	1	1	-2	-1	/
O=C(NCc1ccc2c(c1)OCO2)C1CCN(S(=O)(=O)c2ccc(Br)s2)CC1	0.4	0.5	46	65*	/
CC(C)COC(=O)c1cc(=O)[nH]c2ccccc12	1	1.2	-23	-2	-0.36
Cc1cc2c3c(c1)C(C)(c1ccccc1)CC(C)(C)N3C(=O)C21C(C#N)=C(N)OC2=C1C(=O)CC(C)(C)C2 (stereo not drawn)	1	0.4	59*	5	-2.1
O=C(O)C1C2C=CC(C2)C1C(=O)OC1CC2CCC1C2 (stereo not drawn)	0.6	0.6	42	36	0.52
Cc1nc2cc(-c3ccccc3)nn2c(C)c1CCC(=O)NCc1ccco1	0.4	0.5	52*	56*	0.0072
COc1ccc(CCNC(=O)c2cc(-c3cc(C)ccc3O)n[nH]2)cc1OC	0.6	0.2	80*	36	-2.4
O=[N+]([O-])c1ccc(N2CCN(c3ccc(Cl)nn3)CC2)cc1NC1CC1	/	/	/	/	0.46
O=C(COc1ccc(S(=O)(=O)N2CCCC2)cc1Cl)N1CCN(c2ccccc2)CC1	0.1	0.2	85*	88*	-2.5
CC(C)C(C(=O)Nc1ccc(S(=O)(=O)N2CCOCC2)cc1)N1C(=O)c2ccccc2C1=O (stereo not drawn)	1.1	0.9	5	-9	0.13
Cc1cc2c(cc1C)N(C(=O)CSC1=NCCS1)C(C)(C)c1ssc(=S)c1-2	0.2	0.3	70*	78*	-2.5
Cc1ccc(NC(=O)C(=O)NCc2ccc(/C=C(/C#N)C(=O)NCc3cccnc3)o2)cc1	0.9	0.4	58*	12	1
CCCCCC(=O)N1CCCC(c2nc(-c3ccc(OC)cc3)no2)C1 (stereo not drawn)	0.4	0.3	67*	64*	-4
CCOC(=O)c1nc(Nc2ccc(C(C)=O)cc2)c2ccccc2n1	/	/	/	/	0.63
CC(C)(C)c1cc(NC(=O)CCSc2nnc3ccccn23)cc(C(C)(C)C)c1	/	/	/	/	-2.8
CC(=O)c1c(C)nn(C(=O)N2CCOCC2)c1C	1	1	-2	-4	0.035
SMILES	CYP2C19 activ	CYP2C9 activ	CYP2C9 inhib	CYP2C19 inhib	Cav32 inh
Cc1cc(Nc2cc(C)on2)n2ncnc2n1	1.3	1	-1	-28	0.86
O=C(c1cccs1)N1N=C(c2ccccc2)CC1c1ccccc1 (stereo not drawn)	0.3	0.1	95*	68*	-1.2
CCOC(=O)c1[nH]c(C)c(C(=O)Nc2cc(OC)ccc2OC)c1C	0.7	2*	-96	25	/
COc1ccc(OC)c(C(=O)c2ccc(C(=O)c3cc(OC)ccc3OC)cc2)c1	0.9	0.6	36	7	0.013
Nc1ccc(SC(F)(F)F)cc1C(=O)c1ccccc1	0.7	0.7	33	32	/
Cc1nccc2[nH]c(=O)c(C(=O)NC3CCCCC3C)cc12 (stereo not drawn)	1	0.9	8	4	1.2
O=C(Cc1cnn(-c2ccccc2)c1)c1ccc(O)c(O)c1O	0.3	0.2	79*	65*	-2.3
O=S(=O)(NCCc1csc(-c2ccccc2)n1)c1ccc2c(c1)OCCO2	0.1	0.9	14	89*	-6.2*
c1ccc(OCCSc2nc3ccccc3[nH]2)cc1	/	/	/	/	-3.6*
O=C(Nc1ccccc1-c1nnc(SCc2ccc(Cl)cc2)o1)c1ccccc1	1	0.3	70*	-3	-4.2*
CCn1c(C)c(CCC(=O)O)c(=O)n2nc(-c3ccccc3OC)cc12	0.9	0.7	31	9	1
COc1ccccc1N(CC(N)=O)S(=O)(=O)c1ccc(C)cc1	0.7	0.6	44	28	0.51
CN1c2ccccc2C(C)(C)C12C=Nc1c(ccc3ccccc13)O2 (stereo not drawn)	0.9	0.7	33	7	0.45
CCc1ccc(NC(=O)CNC(=O)c2cn(-c3ccccc3OC)c(=O)c3ccccc23)cc1	0	0	99*	98*	-4.2*
Cc1ccc(-c2ccc(S(=O)(=O)N3CCN(C)CC3)cc2)cc1	0.8	0.5	52*	16	0.55
Cc1cc2ccccc2n1CCNC(=O)Cc1cccc2ccccc12	0.8	1	-4	21	-1.5
CCc1nnc(NC(=O)CSc2nnnn2-c2cccc(C(=O)OC)c2)s1	0.7	0.3	68*	33	-0.14
Cc1noc(C)c1C(=O)Nc1nc(C23CC4CC(CC(C4)C2)C3)cs1	0.9	1	1	6	-0.31
CCCCOc1cccc(OCCCC)c1C(=O)Nc1cc(C)on1	0.7	0.8	15	34	-3.8
CCNC(=O)Cc1ccc(NS(=O)(=O)c2ccc(F)cc2)cc1	0.7	0.5	53*	27	0.022
Cc1ccc(C(=O)Nc2ccon2)cc1S(=O)(=O)N1CCCCCC1	0.1	0.8	20	88*	-0.26
CC1CCN(C(=O)CSc2nc3ccccc3c(=O)n2Cc2ccc3c(c2)OCO3)CC1	0.4	0.3	67*	62*	-4.9*
CCOC(=O)CSc1nnc(-c2ccccc2)c(=O)[nH]1	1.1	1.1	-8	-12	0.99
O=C(COc1ccccc1)NNC(=S)NC(=O)c1ccc(Cl)cc1Cl	/	/	/	/	-4.1*
Nc1cccc(-c2nc3cc(S(=O)(=O)c4ccc5oc(-c6cccc(N)c6)nc5c4)ccc3o2)c1	0.8	0.6	37	23	-0.22
COc1ccc(C(=O)Nc2cccc3cccnc23)cc1OC	0.8	1.3	-26	22	-1.3
